Assay results from ChEMBL document CHEMBL1961873, “Compounds: GSK PKIS; Assays: Nanosyn kinase panel” (2012).

What was measured:
[1] = target: Sphingosine kinase 1 (Homo sapiens) (UniProt Q9NYA1); details: at 1 µM;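 further: mean SPHK1 inhibition value reported from the GSK PKIS kinase panel screen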
[2] = target: T1, Sphingosine kinase 2 (Homo sapiens) (UniProt Q9NRA0); details: at 0.1 µM
T1 sequence (whole entry): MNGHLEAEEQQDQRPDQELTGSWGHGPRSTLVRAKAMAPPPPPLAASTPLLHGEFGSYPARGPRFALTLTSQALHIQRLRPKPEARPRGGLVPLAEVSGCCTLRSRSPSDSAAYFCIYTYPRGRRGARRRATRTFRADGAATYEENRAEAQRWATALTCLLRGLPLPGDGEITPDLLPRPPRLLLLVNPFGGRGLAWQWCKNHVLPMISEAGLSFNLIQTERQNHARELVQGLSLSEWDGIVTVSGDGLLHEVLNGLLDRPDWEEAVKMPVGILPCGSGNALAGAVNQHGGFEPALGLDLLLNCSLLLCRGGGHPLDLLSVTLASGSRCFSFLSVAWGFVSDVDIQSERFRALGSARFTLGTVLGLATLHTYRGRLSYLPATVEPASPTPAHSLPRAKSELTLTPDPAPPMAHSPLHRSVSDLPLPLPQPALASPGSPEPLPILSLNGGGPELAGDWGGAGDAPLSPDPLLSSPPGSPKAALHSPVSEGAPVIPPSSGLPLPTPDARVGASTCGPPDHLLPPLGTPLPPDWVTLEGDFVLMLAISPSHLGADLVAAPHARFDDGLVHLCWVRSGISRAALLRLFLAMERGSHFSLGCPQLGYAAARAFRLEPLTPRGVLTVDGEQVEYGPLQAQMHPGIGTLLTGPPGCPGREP

[3] = target: T1, Sphingosine kinase 2 (Homo sapiens); details: at 1 µM
[4] = target: Casein kinase II subunit alpha (Homo sapiens) (UniProt P68400); details: at 0.1 µM
Sequence of Casein kinase II subunit alpha (Homo sapiens) (P68400 whole entry, looked up): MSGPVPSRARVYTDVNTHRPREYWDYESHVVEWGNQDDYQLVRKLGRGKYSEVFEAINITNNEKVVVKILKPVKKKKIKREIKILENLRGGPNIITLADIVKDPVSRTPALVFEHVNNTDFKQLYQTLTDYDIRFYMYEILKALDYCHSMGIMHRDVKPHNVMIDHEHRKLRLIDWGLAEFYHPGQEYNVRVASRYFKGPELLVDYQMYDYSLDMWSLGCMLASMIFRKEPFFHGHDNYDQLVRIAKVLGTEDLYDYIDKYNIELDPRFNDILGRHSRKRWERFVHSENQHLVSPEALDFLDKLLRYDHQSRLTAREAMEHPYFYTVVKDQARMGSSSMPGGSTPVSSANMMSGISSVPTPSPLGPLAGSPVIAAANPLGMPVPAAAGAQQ

[5] = target: Casein kinase II subunit alpha (Homo sapiens) (UniProt P68400); details: at 1 µM
[6] = target: T2, Inhibitor of nuclear factor kappa-B kinase subunit alpha (Homo sapiens) (UniProt O15111); details: at 0.1 µM
T2 sequence (whole entry): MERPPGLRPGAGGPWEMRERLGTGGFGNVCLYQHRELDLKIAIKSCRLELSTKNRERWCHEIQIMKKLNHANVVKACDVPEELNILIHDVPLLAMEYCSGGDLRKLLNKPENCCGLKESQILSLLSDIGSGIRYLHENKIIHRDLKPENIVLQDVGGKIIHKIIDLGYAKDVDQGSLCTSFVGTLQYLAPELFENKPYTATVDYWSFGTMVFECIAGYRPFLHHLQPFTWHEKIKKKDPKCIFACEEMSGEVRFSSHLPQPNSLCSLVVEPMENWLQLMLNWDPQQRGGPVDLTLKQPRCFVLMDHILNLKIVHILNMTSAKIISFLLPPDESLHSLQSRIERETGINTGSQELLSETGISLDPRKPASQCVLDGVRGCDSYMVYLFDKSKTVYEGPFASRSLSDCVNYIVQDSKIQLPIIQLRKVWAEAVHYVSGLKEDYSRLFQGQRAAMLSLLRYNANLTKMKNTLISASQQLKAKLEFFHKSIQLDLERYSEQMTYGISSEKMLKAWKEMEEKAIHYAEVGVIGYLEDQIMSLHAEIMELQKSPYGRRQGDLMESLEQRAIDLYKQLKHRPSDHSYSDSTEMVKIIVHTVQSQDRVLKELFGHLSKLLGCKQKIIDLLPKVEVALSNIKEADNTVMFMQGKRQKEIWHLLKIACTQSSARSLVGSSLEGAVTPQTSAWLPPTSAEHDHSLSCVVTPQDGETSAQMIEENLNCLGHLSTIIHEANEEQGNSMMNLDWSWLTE

[7] = target: T2, Inhibitor of nuclear factor kappa-B kinase subunit alpha (Homo sapiens); details: at 1 µM
[8] = target: T3, Inhibitor of nuclear factor kappa-B kinase subunit beta (Homo sapiens) (UniProt O14920); details: at 0.1 µM
T3 sequence (whole entry): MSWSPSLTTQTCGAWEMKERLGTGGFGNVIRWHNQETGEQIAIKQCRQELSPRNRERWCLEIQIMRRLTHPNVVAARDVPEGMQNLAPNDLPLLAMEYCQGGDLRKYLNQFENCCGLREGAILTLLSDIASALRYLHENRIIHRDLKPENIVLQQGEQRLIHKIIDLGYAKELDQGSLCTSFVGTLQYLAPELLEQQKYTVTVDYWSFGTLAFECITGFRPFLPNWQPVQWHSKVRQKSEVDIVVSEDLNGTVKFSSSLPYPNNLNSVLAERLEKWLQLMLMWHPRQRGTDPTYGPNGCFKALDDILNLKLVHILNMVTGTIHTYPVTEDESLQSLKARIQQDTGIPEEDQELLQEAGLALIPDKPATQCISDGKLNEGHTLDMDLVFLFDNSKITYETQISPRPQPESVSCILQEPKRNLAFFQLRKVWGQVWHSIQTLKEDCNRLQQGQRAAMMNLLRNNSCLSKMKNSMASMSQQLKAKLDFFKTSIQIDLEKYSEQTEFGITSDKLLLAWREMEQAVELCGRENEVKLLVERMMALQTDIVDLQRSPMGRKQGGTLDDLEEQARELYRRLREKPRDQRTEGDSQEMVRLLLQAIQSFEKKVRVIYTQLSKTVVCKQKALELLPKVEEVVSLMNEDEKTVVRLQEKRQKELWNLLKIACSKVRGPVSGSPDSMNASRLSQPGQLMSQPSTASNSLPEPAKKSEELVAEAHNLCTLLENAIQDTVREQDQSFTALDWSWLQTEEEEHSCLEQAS

[9] = target: T3, Inhibitor of nuclear factor kappa-B kinase subunit beta (Homo sapiens); details: at 1 µM
[10] = target: T4, Inhibitor of nuclear factor kappa-B kinase subunit epsilon (Homo sapiens) (UniProt Q14164); details: at 0.1 µM
T4 sequence (whole entry): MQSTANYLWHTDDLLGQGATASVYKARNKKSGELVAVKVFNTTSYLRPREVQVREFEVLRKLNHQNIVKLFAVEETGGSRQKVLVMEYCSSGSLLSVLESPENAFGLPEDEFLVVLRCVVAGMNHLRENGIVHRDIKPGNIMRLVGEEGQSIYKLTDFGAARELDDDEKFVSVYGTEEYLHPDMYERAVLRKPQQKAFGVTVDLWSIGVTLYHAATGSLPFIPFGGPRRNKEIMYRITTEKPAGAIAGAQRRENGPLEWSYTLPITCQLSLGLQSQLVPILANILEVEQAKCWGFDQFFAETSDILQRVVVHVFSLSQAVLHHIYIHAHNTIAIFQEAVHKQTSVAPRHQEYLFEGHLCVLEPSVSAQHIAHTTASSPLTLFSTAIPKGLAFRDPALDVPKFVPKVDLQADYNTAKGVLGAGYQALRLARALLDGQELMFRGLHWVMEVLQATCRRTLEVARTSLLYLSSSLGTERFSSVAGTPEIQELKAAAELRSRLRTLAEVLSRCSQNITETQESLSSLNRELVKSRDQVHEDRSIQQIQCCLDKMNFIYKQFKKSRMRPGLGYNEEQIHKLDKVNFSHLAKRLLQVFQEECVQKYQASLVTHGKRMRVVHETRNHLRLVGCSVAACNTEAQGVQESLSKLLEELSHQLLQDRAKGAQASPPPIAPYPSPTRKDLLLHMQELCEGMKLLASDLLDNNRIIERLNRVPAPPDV

[11] = target: T4, Inhibitor of nuclear factor kappa-B kinase subunit epsilon (Homo sapiens); details: at 1 µM
[12] = target: T5, Serine/threonine-protein kinase Nek1 (Homo sapiens) (UniProt Q96PY6); details: at 0.1 µM
T5 sequence (whole entry): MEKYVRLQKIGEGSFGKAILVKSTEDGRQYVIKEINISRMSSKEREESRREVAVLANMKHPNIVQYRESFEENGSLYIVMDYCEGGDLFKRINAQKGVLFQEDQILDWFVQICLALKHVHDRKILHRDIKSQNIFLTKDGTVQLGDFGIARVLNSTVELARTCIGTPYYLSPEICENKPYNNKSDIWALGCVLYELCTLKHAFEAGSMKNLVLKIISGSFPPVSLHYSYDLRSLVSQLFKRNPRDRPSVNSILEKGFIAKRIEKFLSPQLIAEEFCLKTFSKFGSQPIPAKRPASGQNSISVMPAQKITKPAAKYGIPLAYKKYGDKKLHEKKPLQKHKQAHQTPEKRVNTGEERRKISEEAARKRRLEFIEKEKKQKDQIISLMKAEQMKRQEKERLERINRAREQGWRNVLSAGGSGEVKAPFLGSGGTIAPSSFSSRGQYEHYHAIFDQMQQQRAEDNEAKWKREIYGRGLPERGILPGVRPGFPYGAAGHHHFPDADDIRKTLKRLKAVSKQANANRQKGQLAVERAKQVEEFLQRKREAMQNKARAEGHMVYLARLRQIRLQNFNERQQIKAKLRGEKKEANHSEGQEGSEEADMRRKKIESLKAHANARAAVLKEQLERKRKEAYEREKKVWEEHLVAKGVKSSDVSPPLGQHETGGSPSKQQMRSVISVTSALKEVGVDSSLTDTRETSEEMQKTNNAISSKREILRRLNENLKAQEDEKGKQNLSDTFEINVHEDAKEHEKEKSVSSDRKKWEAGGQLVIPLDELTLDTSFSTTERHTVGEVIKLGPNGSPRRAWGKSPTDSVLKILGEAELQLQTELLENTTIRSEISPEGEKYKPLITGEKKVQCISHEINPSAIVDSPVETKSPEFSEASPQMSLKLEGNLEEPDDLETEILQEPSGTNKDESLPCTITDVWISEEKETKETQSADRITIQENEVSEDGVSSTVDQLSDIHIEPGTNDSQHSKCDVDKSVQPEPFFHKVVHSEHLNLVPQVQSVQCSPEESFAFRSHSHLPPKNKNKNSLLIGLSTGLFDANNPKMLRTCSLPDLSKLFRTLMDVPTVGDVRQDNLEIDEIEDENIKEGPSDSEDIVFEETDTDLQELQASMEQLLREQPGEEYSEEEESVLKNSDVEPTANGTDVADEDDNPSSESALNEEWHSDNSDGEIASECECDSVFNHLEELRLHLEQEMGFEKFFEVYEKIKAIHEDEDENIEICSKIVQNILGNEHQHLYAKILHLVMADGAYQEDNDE

[13] = target: T5, Serine/threonine-protein kinase Nek1 (Homo sapiens); details: at 1 µM
[14] = target: T6, Serine/threonine-protein kinase Nek2 (Homo sapiens) (UniProt P51955); details: at 0.1 µM
T6 sequence (whole entry): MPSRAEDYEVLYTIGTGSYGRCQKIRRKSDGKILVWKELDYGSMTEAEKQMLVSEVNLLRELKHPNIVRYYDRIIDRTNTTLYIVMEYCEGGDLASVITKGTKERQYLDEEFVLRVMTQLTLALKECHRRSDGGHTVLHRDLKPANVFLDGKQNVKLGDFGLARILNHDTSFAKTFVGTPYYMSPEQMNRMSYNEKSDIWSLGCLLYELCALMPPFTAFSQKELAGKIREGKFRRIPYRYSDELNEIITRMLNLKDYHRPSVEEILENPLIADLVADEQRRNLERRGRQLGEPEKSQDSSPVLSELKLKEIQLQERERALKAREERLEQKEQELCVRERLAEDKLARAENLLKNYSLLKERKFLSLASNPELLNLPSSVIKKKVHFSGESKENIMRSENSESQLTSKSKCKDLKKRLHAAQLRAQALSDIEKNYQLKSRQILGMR

[15] = target: T6, Serine/threonine-protein kinase Nek2 (Homo sapiens); details: at 1 µM
[16] = target: Serine/threonine-protein kinase Nek6 (Homo sapiens) (UniProt Q9HC98); details: at 0.1 µM
Sequence of Serine/threonine-protein kinase Nek6 (Homo sapiens) (Q9HC98 whole entry): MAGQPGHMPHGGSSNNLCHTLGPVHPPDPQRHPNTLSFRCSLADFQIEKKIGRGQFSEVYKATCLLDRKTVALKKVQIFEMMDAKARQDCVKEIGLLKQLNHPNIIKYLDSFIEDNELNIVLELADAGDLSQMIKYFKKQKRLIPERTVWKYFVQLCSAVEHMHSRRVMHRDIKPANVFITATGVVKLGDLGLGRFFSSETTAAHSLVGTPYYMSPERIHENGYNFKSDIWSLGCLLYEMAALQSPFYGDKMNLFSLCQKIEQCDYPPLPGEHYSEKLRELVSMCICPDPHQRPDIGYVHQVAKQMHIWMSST

[17] = target: Serine/threonine-protein kinase Nek6 (Homo sapiens) (UniProt Q9HC98); details: at 1 µM
[18] = target: Serine/threonine-protein kinase Nek7 (Homo sapiens) (UniProt Q8TDX7); details: at 0.1 µM
Sequence of Serine/threonine-protein kinase Nek7 (Homo sapiens) (Q8TDX7 whole entry, looked up): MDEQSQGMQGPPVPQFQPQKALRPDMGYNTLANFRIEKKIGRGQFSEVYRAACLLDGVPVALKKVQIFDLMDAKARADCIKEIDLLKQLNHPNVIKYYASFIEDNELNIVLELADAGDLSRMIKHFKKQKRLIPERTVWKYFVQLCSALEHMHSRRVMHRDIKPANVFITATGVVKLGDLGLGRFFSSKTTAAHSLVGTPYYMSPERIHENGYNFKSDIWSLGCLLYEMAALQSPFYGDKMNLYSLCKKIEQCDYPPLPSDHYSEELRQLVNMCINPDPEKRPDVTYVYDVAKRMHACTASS

[19] = target: Serine/threonine-protein kinase Nek7 (Homo sapiens) (UniProt Q8TDX7); details: at 1 µM
[20] = target: T7, Serine/threonine-protein kinase Nek9 (Homo sapiens) (UniProt Q8TD19); details: at 0.1 µM;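 further: reported value is the mean percent inhibition of NEK9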
T7 sequence (whole entry): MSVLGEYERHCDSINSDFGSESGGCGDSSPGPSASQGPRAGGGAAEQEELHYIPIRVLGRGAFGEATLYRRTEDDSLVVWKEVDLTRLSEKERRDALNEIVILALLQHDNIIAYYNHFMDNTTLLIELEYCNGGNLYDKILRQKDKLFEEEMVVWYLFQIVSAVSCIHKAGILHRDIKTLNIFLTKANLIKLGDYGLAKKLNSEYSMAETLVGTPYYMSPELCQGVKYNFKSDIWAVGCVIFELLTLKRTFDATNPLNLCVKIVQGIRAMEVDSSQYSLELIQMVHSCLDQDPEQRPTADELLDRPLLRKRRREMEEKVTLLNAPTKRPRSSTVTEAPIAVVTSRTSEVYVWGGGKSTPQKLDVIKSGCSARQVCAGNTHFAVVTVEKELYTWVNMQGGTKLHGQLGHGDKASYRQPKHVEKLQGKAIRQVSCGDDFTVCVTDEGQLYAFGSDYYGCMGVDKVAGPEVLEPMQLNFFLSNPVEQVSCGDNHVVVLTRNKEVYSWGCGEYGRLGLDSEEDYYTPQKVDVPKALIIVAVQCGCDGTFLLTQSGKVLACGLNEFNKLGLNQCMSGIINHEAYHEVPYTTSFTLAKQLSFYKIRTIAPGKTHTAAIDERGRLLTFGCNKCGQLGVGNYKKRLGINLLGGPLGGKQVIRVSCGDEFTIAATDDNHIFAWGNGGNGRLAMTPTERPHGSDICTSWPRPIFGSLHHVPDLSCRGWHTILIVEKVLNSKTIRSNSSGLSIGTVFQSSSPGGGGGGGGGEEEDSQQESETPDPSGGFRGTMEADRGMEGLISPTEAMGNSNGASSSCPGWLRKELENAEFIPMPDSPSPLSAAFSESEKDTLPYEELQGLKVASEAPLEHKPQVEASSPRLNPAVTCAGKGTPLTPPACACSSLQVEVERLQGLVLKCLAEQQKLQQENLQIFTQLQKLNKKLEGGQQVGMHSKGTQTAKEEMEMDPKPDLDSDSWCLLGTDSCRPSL

Sequence of Sphingosine kinase 1 (Homo sapiens) (Q9NYA1 whole entry): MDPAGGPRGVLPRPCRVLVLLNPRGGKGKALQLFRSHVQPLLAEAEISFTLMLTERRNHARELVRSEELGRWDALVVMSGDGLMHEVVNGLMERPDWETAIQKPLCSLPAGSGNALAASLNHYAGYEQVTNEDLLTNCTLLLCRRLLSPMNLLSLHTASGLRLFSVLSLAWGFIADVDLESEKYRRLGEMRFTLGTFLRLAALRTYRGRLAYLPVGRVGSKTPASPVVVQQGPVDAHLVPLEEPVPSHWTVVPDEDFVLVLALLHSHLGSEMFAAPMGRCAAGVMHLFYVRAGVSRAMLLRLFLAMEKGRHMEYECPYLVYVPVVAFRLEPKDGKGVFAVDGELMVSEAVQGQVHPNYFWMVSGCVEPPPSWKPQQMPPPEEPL

## CCn1c(-c2nonc2N)nc2cncc(C(=O)NCCNC)c21
[1]
  inhibition: -1.79%
[2]
  inhibition: -0.3%
[3]
  inhibition: 8.93%
[4]
  inhibition: 4.41%
[5]
  inhibition: 2.99%
[6]
  inhibition: 8.82%
[7]
  inhibition: 14.1%
[8]
  inhibition: 6.55%
[9]
  inhibition: 7.92%
[10]
  inhibition: 7.73%
[11]
  inhibition: 17.6%
[12]
  inhibition: 2.71%
[13]
  inhibition: 5.36%
[14]
  inhibition: 6.66%
[15]
  inhibition: 6.84%
[16]
  inhibition: -0.45%
[17]
  inhibition: 0.9%
[18]
  inhibition: 3.5%
[19]
  inhibition: 4.72%
[20]
  inhibition: 7.8%
